One may read the AC50 as the concentration at which the activity in the assay is half-maximal.

Active and inactive are the calls of the source. Rule for the calls: active = hit-call score of the fitted dose curve at least 0.9, where 1 is the maximum; inactive = score below 0.9.

Results on 7 compounds are retold here after PubChem BioAssay (EPA / NIEHS).

Common to all, as to settings: mRNA level, 48 h; actives raise or lower the signal
Read-out in assay [1]: Lipoprotein lipase (LPL), LPL (gene 4023)
The assay is described as follows: LTEA_HepaRG_LPL: Life Technologies and Expression Analysis (LTEA) Assay for Lipoprotein lipase (LPL) using HepaRG (AID 2283515). The method, boiled down: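 Differentiated HepaRG cells, plated 48 h, then exposed 48 h in serum-free induction medium to 8 concentrations (top 100 uM, half-log steps) in 0.5% DMSO, duplicate. LPL mRNA measured by qRT-PCR, normalized to ACTB, GAPDH and POLR2A.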

Read-out in assay [2]: MicroRNA 122 (MIR122), gene 406906
The assay is described as follows: LTEA_HepaRG_MIR122: Life Technologies and Expression Analysis (LTEA) Assay for MicroRNA 122 (MIR122) using HepaRG (AID 2283516). Note: the transcript read is the microRNA miR-122. In outline:
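HepaRG plated 48 h, switched to serum-free induction medium, then treated in duplicate for 48 h (100 uM top, half-log steps, 0.5% DMSO vehicle). RNA isolated, qRT-PCR performed, concentration-response fitted both directions relative to DMSO.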

Read-out in assay [3]: matrix metalloproteinase-10 (MMP10), MMP10 (gene 4319)
The assay is described as follows: LTEA_HepaRG_MMP10: Life Technologies and Expression Analysis (LTEA) Assay for matrix metalloproteinase-10 (MMP10) using HepaRG (AID 2283517). The method, boiled down:
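Differentiated HepaRG cells in serum-free induction medium exposed 48 h in duplicate to 8-point half-log series up to 100 uM in 0.5% DMSO. mRNA quantified by qRT-PCR, normalised to ACTB, GAPDH, POLR2A; bidirectional fit versus DMSO.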

Read-out in assay [4]: matrix metalloproteinase-3 (MMP3), MMP3 (gene 4314)
The assay is described as follows: LTEA_HepaRG_MMP3: Life Technologies and Expression Analysis (LTEA) Assay for matrix metalloproteinase-3 (MMP3) using HepaRG (AID 2283519). The method, boiled down: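 HepaRG cells (~100,000/well) in serum-free induction medium were dosed in duplicate for 48 h with an 8-point half-log series from 100 uM, 0.5% DMSO. MMP3 mRNA was quantified by Fluidigm TaqMan qRT-PCR, normalized to three housekeeping genes.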

Read-out in assay [5]: Paternally Expressed 10 (PEG10), PEG10 (gene 23089)
Kind of assay: LTEA_HepaRG_PEG10: Life Technologies and Expression Analysis (LTEA) Assay for Paternally Expressed 10 (PEG10) using HepaRG (AID 2283520). In outline:
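HepaRG, 48 h post-plating → serum-free induction medium → 48 h chemical exposure (duplicate, 8-pt, max 100 uM, half-log, 0.5% DMSO) → lysis in RLT → TaqMan qRT-PCR for PEG10, ACTB/GAPDH/POLR2A normalisation.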

Read-out in assay [6]: Protein phosphatase 2A (PPP2R4), PTPA (gene 5524)
The assay is described as follows: LTEA_HepaRG_PPP2R4: Life Technologies and Expression Analysis (LTEA) Assay for Protein phosphatase 2A (PPP2R4) using HepaRG (AID 2283522). The method, boiled down: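 Readout is PPP2R4 transcript level by microfluidic qRT-PCR after 48 h chemical treatment of human HepaRG liver cells. Concentrations spanned 100 uM downward in half-log steps; gain or loss of signal was fitted relative to DMSO.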

Read-out in assay [7]: solute carrier (SLC22A1), SLC22A1 (gene 6580)
The assay is described as follows: LTEA_HepaRG_SLC22A1: Life Technologies and Expression Analysis (LTEA) Assay for solute carrier (SLC22A1) using HepaRG (AID 2283524). In outline:
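Differentiated human HepaRG cells in serum-free induction medium, exposed 48 h in duplicate to 8-point half-log series from 100 µM top in 0.5% DMSO. SLC22A1 mRNA by TaqMan qRT-PCR normalized to ACTB, GAPDH, POLR2A; bidirectional fit versus DMSO.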

Read-out in assay [8]: Pyruvate Dehydrogenase Kinase 4 (PDK4), PDK4 (gene 5166)
The assay is described as follows: LTEA_HepaRG_PDK4: Life Technologies and Expression Analysis (LTEA) Assay for Pyruvate Dehydrogenase Kinase 4 (PDK4) using HepaRG (AID 2283525). In outline: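 HepaRG cells plated 48 h, then switched to serum-free induction medium and exposed in duplicate for 48 h to 8 half-log concentrations from 100 uM in 0.5% DMSO. PDK4 mRNA measured by qRT-PCR, normalized to ACTB, GAPDH and POLR2A; bidirectional fit versus DMSO.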

Read-out in assay [9]: NAD(P)H dehydrogenase [quinone] 1 (NQO1), NQO1 (gene 1728)
Kind of assay: LTEA_HepaRG_NQO1: Life Technologies and Expression Analysis (LTEA) Assay for NAD(P)H dehydrogenase [quinone] 1 (NQO1) using HepaRG (AID 2283526). In outline:
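HepaRG, 48 h post-plating → serum-free induction medium → test chemical 48 h (duplicate, 100 uM top, half-log x8, 0.5% DMSO) → RNA isolation → qRT-PCR, ACTB/GAPDH/POLR2A normalization; bidirectional curve fit vs DMSO baseline.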

Read-out in assay [10]: Nuclear factor erythroid 2-related factor 2 (Homo sapiens) (UniProt Q16236)
Kind of assay: LTEA_HepaRG_NFE2L2: Life Technologies and Expression Analysis (LTEA) Assay for Nuclear factor erythroid 2-related factor 2 (NFE2L2) Transcription Factor using HepaRG (AID 2283527).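 For outcome: TaqMan qRT-PCR transcript level normalised to ACTB GAPDH and POLR2A housekeeping genes.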 The method, boiled down: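 Differentiated human HepaRG cells, serum-free induction medium, exposed 48 h in duplicate to eight half-log concentrations up to 100 uM in 0.5% DMSO. NFE2L2 mRNA by Fluidigm TaqMan qRT-PCR, normalised to ACTB, GAPDH, POLR2A; bidirectional change versus DMSO.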

Read-out in assay [11]: succinate dehydrogenase complex iron sulfur subunit B (SDHB), SDHB (gene 6390)
Kind of assay: LTEA_HepaRG_SDHB: Life Technologies and Expression Analysis (LTEA) Assay for succinate dehydrogenase complex iron sulfur subunit B (SDHB) using HepaRG (AID 2283528). In outline:
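Readout is SDHB transcript level by qRT-PCR, normalised to three housekeeping genes and fitted bidirectionally against 0.5% DMSO vehicle. Human HepaRG cells were treated for 48 h at up to 100 uM.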

Read-out in assay [12]: solute carrier (SLCO1B1), SLCO1B1 (gene 10599)
The assay is described as follows: LTEA_HepaRG_SLCO1B1: Life Technologies and Expression Analysis (LTEA) Assay for solute carrier (SLCO1B1) using HepaRG (AID 2283530). In outline:
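Gain or loss of SLCO1B1 mRNA is fitted against the 0.5% DMSO vehicle in human HepaRG liver cells treated 48 h at up to 100 uM in half-log steps. Expression comes from qRT-PCR normalized to endogenous controls.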

Read-out in assay [13]: sulfotransferase 2A1 (SULT2A1), SULT2A1 (gene 6822)
Kind of assay: LTEA_HepaRG_SULT2A1: Life Technologies and Expression Analysis (LTEA) Assay for sulfotransferase 2A1 (SULT2A1) using HepaRG (AID 2283531). In outline: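 Cells were plated and cultured 48 h, switched to serum-free induction medium, then dosed in duplicate for 48 h (8 concentrations, max 100 uM). RNA was isolated and SULT2A1 expression measured by qRT-PCR; gain or loss of signal fitted relative to DMSO.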

Read-out in assay [14]: Transforming Growth Factor (TGFA), TGFA (gene 7039)
Kind of assay: LTEA_HepaRG_TGFA: Life Technologies and Expression Analysis (LTEA) Assay for Transforming Growth Factor (TGFA) using HepaRG (AID 2283532). In outline: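 Differentiated HepaRG cells exposed 48 hours in serum-free induction medium, 0.5% DMSO vehicle, 8-point half-log series from 100 uM, in duplicate. TGFA mRNA by TaqMan qRT-PCR, normalised to ACTB, GAPDH, POLR2A; bidirectional fit versus DMSO.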

Read-out in assay [15]: Transforming Growth Factor (TGFB1), TGFB1 (gene 7040)
The assay is described as follows: LTEA_HepaRG_TGFB1: Life Technologies and Expression Analysis (LTEA) Assay for Transforming Growth Factor (TGFB1) Transporter using HepaRG (AID 2283533). The method, boiled down: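 Expression change of TGFB1 in human HepaRG cells is measured after a 48 h chemical exposure, up to 100 uM in 0.5% DMSO vehicle. Curves are fitted in both directions relative to the DMSO baseline.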

Read-out in assay [16]: TIMP1, TIMP1 (gene 7076)
Kind of assay: LTEA_HepaRG_TIMP1: Life Technologies and Expression Analysis (LTEA) Assay for TIMP1 using HepaRG (AID 2283534).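 Note: TaqMan qRT-PCR signal normalized to ACTB GAPDH and POLR2A housekeeping genes.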 In outline:
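We dosed human liver HepaRG cultures for 48 hours with up to 100 uM test chemical and measured TIMP1 expression by qRT-PCR. Activity in either direction is fitted relative to the 0.5% DMSO vehicle.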

Read-out in assay [17]: MYC, MYC (gene 4609)
Kind of assay: LTEA_HepaRG_MYC: Life Technologies and Expression Analysis (LTEA) Assay for MYC using HepaRG (AID 2283518). The method, boiled down:
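Cells are thawed, plated and cultured 48 h, then treated for 48 h with test chemicals (eight half-log concentrations from 100 uM, 0.5% DMSO vehicle). RNA is isolated and MYC expression quantified by qRT-PCR against three housekeeping genes.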

Read-out in assay [18]: Phosphatase and tensin (PTEN), PTEN (gene 5728)
Kind of assay: LTEA_HepaRG_PTEN: Life Technologies and Expression Analysis (LTEA) Assay for Phosphatase and tensin (PTEN) using HepaRG (AID 2283523). The method, boiled down:
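HepaRG cells, 48 h after plating, exposed in duplicate for 48 h in serum-free induction medium to 8 half-log concentrations up to 100 uM (0.5% DMSO). PTEN mRNA by qRT-PCR, normalized to ACTB, GAPDH, POLR2A; bidirectional fit versus DMSO.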

Read-out in assay [19]: Signal transducer and activator of transcription 3 (Homo sapiens) (UniProt P40763)
The assay is described as follows: LTEA_HepaRG_STAT3: Life Technologies and Expression Analysis (LTEA) Assay for Signal transducer and activator of transcription (STAT3) using HepaRG (AID 2283529). The method, boiled down:
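Differentiated HepaRG cells, serum-free induction medium, dosed 48 h in duplicate, 8 half-log concentrations from 100 uM in 0.5% DMSO. STAT3 mRNA by qRT-PCR, normalised to ACTB, GAPDH, POLR2A; bidirectional fit versus DMSO.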

Sequence of Nuclear factor erythroid 2-related factor 2 (Homo sapiens) (Q16236 whole entry, looked up): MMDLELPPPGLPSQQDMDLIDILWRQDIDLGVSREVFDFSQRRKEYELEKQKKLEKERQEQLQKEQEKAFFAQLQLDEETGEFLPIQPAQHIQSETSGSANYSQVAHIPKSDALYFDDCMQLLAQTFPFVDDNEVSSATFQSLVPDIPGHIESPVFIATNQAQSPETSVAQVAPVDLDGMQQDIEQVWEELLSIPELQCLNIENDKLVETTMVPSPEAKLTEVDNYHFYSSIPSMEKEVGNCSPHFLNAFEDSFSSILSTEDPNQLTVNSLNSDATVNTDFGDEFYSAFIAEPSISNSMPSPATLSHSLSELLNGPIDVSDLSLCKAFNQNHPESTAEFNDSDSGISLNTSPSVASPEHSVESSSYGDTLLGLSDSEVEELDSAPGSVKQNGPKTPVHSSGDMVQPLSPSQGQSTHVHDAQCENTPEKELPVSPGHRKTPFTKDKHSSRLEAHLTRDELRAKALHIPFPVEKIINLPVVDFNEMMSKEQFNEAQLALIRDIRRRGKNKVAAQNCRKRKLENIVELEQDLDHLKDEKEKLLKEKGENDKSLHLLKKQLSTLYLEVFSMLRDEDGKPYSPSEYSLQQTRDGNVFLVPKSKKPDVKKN
Sequence of Signal transducer and activator of transcription 3 (Homo sapiens) (P40763 whole entry, looked up): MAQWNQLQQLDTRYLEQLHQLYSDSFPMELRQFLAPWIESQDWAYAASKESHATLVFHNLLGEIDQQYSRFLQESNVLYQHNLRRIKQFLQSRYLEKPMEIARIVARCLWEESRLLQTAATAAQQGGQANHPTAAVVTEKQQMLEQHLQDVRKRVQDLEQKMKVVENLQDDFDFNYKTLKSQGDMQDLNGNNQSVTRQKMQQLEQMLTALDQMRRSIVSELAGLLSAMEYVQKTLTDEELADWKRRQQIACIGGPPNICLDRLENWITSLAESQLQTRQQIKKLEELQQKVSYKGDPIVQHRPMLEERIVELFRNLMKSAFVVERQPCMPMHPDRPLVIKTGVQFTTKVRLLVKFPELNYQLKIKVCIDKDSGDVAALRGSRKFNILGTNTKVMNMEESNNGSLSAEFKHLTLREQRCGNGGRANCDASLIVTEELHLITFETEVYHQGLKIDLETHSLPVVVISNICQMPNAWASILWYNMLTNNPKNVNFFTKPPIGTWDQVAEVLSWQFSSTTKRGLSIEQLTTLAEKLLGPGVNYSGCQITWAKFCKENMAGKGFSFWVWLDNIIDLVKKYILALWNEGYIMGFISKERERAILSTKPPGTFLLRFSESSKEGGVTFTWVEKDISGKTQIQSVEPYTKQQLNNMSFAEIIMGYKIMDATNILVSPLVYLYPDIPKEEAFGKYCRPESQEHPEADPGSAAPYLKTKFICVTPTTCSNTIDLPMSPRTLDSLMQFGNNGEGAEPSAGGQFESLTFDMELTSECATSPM

Turning to `CC/C(=C(/CC)c1ccc(O)cc1)c1ccc(O)cc1`, the concentration at half-maximal activity (AC50) is 83.9 µM (active) in assay [1]; 86.9 µM (active) in [3]; 67.1 µM (active) in assay [5]; 85.4 µM (active) in [6]; 75.7 µM (active) in assay [7]; 80.1 µM (active) in [8]. For the same compound, the half-maximal activity concentration (AC50) is 89.9 µM (active) in assay [10]; 50 µM (active) in assay [11]; 93.7 µM (active) in assay [13]; 81.3 µM (active) in [14]; 90.8 µM (active) in assay [15]. For the same compound, the call in assay [2], in [4], in [9], in assay [12] and in [16] was inactive.
As for `CCCCCCCCCCCCO`, the compound was classed as inactive in assay [1], in [2], in assay [3], in assay [17], in assay [5] and in assay [6]. The result in [18], in assay [7], in assay [9], in assay [10], in assay [11] and in assay [19] was inactive. Besides, the compound was called inactive in [12], in assay [13], in assay [14], in assay [15] and in assay [16].
Consider `CCCCCCCCOc1ccc(C(=O)c2ccccc2)c(O)c1`, for which the outcome in assay [1], in assay [2], in assay [3], in assay [5], in assay [6] and in assay [18] was inactive. Also, the compound was called inactive in assay [7], in [9], in [10], in assay [11], in [12] and in assay [13]. Also, the outcome in [15] and in [16] was inactive.
With `Oc1ccc2ccccc2c1`, the result in assay [1], in [2], in assay [3], in assay [5], in assay [6] and in assay [7] was inactive. Besides, the compound was classed as inactive in assay [8], in [9], in assay [10], in [11], in assay [12] and in assay [13]. In addition, the call in [14], in [15] and in [16] was inactive.
Take `CCCCOC(=O)CC(CC(=O)OCCCC)(OC(C)=O)C(=O)OCCCC`: the compound was classed as inactive in assay [1], in [2], in assay [3], in [5], in assay [6] and in assay [7]. Moreover, the compound was classed as inactive in assay [9], in assay [10], in [11], in assay [19], in [12] and in assay [13]. Moreover, the call in assay [15] and in assay [16] was inactive.
Consider `O=C(OCCCCCCOC(=O)c1ccccc1)c1ccccc1`, for which the compound was called inactive in assay [1], in [2], in [3], in assay [17], in [5] and in assay [6]. Moreover, the outcome in assay [18], in assay [7], in assay [9], in assay [10], in assay [11] and in assay [12] was inactive. In addition, the result in assay [13], in assay [15] and in assay [16] was inactive.
For the compound `c1ccc2n[nH]nc2c1`, the call in assay [1], in [2], in assay [3], in assay [5], in assay [6] and in assay [7] was inactive. Moreover, the compound was called inactive in assay [8], in [9], in assay [10], in assay [11], in assay [12] and in assay [13]. For the same compound, the call in assay [14], in assay [15] and in [16] was inactive.
